# In PubChem BioAssay (Tox21):
# Unmarked numbers belong to inactive results. Results filed as inconclusive are left out. A call without a number means that no potency is given here. Activity calls are given as the source filed them. Calls follow the shape of the dose curve; as a rule, active = well fitted curve in the direction sought with a large enough effect in the repeat runs; inconclusive = weak or mixed curves; inactive = no such curve, though single readings can be large; an effect the other way counts as inactive or inconclusive.
# Legend:
# [1] = qHTS RealTime-Glo MT Cell Viability Assay in HEK293 cells - 16 hour (AID 1224872); also: nearly all actives have a fitted effect of over 50% in size; also: potency is read from the fitted curve at half-maximal effect
# Procedure, shortened: (§1)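 HEK293 cells were seeded at 600 cells/well together with NanoLuc luciferase and cell-permeant prosubstrate, preincubated 5 h at 37 C/5% CO2, then given compound in DMSO by pintool. Luminescence from viable-cell prosubstrate reduction was read repeatedly over 40 h.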
# [2] = qHTS RealTime-Glo MT Cell Viability Assay in HepG2 cells - 8 hour (AID 1224873); also: nearly all actives have a fitted effect of over 55% in size; also: potency is read from the fitted curve at half-maximal effect
# Procedure, shortened: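 HepG2 cells mixed with RealTime-Glo MT reagents (NanoLuc plus cell-permeant prosubstrate) were seeded at 600 cells/well, incubated 5 h at 37 C/5% CO2, then pinned with compounds in DMSO; nonlytic luminescence tracked viability during 40 h treatment.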
# [3] = qHTS RealTime-Glo MT Cell Viability Assay in HEK293 cells - 40 hour (AID 1224874); settings: RealTime-Glo luminescence; max response: hits give low values; also: nearly all actives have a fitted effect of over 50% in size; also: potency is read from the fitted curve at half-maximal effect
# Procedure, shortened: (§2)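 Tox21 screen in HEK293 using RealTime-Glo MT chemistry, with cells and reagent co-dispensed. Luminescence proportional to viable cell number was captured at intervals during 40 h compound exposure at 37 C.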
# [4] = A CellTox Green Cytotoxicity Assay to monitor cytotoxicity in HEK293 cells - 24 hour (AID 1224875); also: nearly all actives have a fitted effect of over 45% in size; also: potency is read from the fitted curve at half-maximal effect
# Procedure, shortened: (§3)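 Seeding of HEK293 cells together with cytotoxicity dye preceded a 5 h incubation at 37 C/5% CO2. Test compounds in DMSO were then added and fluorescence monitored across 40 h.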
# [5] = A CellTox Green Cytotoxicity Assay to monitor cytotoxicity in HepG2 cells - 16 hour (AID 1224876); also: nearly all actives have a fitted effect of over 45% in size; also: potency is read from the fitted curve at half-maximal effect
# Procedure, shortened: (§4)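 Nonlytic assay: viable cells exclude the dye, so fluorescence scales with cell death. HepG2 at 600 cells/well, compounds added after 5 h, signal read across 40 h.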
# [6] = qHTS RealTime-Glo MT Cell Viability Assay in HepG2 cells - 32 hour (AID 1224877); also: nearly all actives have a fitted effect of over 55% in size; also: potency is read from the fitted curve at half-maximal effect
# Procedure, shortened: (§5)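 HepG2 cells were seeded at 600 cells/well together with NanoLuc luciferase and a cell-permeant prosubstrate, preincubated 5 h at 37 C/5% CO2, then pin-dosed with compounds in DMSO. Nonlytic luminescence from viable cells was read at each time point.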
# [7] = A CellTox Green Cytotoxicity Assay to monitor cytotoxicity in HepG2 cells - 24 hour (AID 1224878); also: nearly all actives have a fitted effect of over 45% in size; also: potency is read from the fitted curve at half-maximal effect
# Procedure, shortened: as §4
# [8] = qHTS RealTime-Glo MT Cell Viability Assay in HEK293 cells - 0 hour (AID 1224880); also: top concentration of the series differs between compounds; nearly all actives have a fitted effect of over 45% in size
# Procedure, shortened: as §2
# [9] = A CellTox Green Cytotoxicity Assay to monitor cytotoxicity in HEK293 cells - 32 hour (AID 1224881); also: nearly all actives have a fitted effect of over 40% in size
# Procedure, shortened: as §3
# [10] = A CellTox Green Cytotoxicity Assay to monitor cytotoxicity in HepG2 cells - 0 hour (AID 1224882); also: nearly all actives have a fitted effect of over 35% in size
# Procedure, shortened: as §4
# [11] = A CellTox Green Cytotoxicity Assay to monitor cytotoxicity in HEK293 cells - 8 hour (AID 1224884); also: nearly all actives have a fitted effect of over 35% in size; also: potency is read from the fitted curve at half-maximal effect
# Procedure, shortened: as §3
# [12] = qHTS RealTime-Glo MT Cell Viability Assay in HepG2 cells - 16 hour (AID 1224885); also: nearly all actives have a fitted effect of over 50% in size; also: potency is read from the fitted curve at half-maximal effect
# Procedure, shortened: as §5
# [13] = qHTS RealTime-Glo MT Cell Viability Assay in HEK293 cells - 8 hour (AID 1224887); also: nearly all actives have a fitted effect of over 50% in size; also: potency is read from the fitted curve at half-maximal effect
# Procedure, shortened: as §2
# [14] = A CellTox Green Cytotoxicity Assay to monitor cytotoxicity in HEK293 cells - 16 hour (AID 1224888); also: nearly all actives have a fitted effect of over 35% in size; also: potency is read from the fitted curve at half-maximal effect
# Procedure, shortened: as §3
# [15] = qHTS RealTime-Glo MT Cell Viability Assay in HepG2 cells - 0 hour (AID 1224889); also: nearly all actives have a fitted effect of over 50% in size
# Procedure, shortened: as §5
# [16] = A CellTox Green Cytotoxicity Assay to monitor cytotoxicity in HepG2 cells - 8 hour (AID 1224890); also: nearly all actives have a fitted effect of over 45% in size; also: potency is read from the fitted curve at half-maximal effect
# Procedure, shortened: as §4
# [17] = qHTS assay to identify small molecule antagonists of the estrogen receptor alpha (ER-alpha) signaling pathway using the BG1 cell line in the presence of 0.1 nM 17-beta-estradiol - cell viability counter screen (AID 1259241); also: nearly all actives have a fitted effect of over 40% in size; also: potency is read from the fitted curve at half-maximal effect
# Procedure, shortened: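 VM7Luc4E2 cells (endogenous full-length ER-alpha, 4xERE-luciferase), cultured 5 days in charcoal-stripped serum, exposed to compounds with 0.1 nM 17beta-estradiol (final) for 22 hr at 37C. Viability read in same wells as live-cell protease fluorescence after 30 min.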
# [18] = A CellTox Green Cytotoxicity Assay to monitor cytotoxicity in HepG2 cells - 40 hour (AID 1224879); also: nearly all actives have a fitted effect of over 40% in size; also: potency is read from the fitted curve at half-maximal effect
# Procedure, shortened: as §4
# [19] = A CellTox Green Cytotoxicity Assay to monitor cytotoxicity in HepG2 cells - 32 hour (AID 1224883); also: nearly all actives have a fitted effect of over 50% in size; also: potency is read from the fitted curve at half-maximal effect
# Procedure, shortened: as §4
# [20] = qHTS RealTime-Glo MT Cell Viability Assay in HEK293 cells - 24 hour (AID 1224886); also: nearly all actives have a fitted effect of over 50% in size; also: potency is read from the fitted curve at half-maximal effect
# Procedure, shortened: as §1
structure (smiles),measurement,setting,value
c1ccc(Sc2ccccc2)cc1,Potency,[1],inactive
same,Potency,[2],inactive
same,max response,[3],1.6%
same,Potency,[4],inactive
same,Potency,[5],inactive
same,Potency,[6],inactive
same,Potency,[7],inactive
same,Potency,[8],inactive
same,Potency,[9],inactive
same,Potency,[10],inactive
same,Potency,[11],inactive
same,Potency,[12],inactive
same,Potency,[13],inactive
same,Potency,[14],inactive
same,Potency,[15],inactive
same,Potency,[16],inactive
same,Potency,[17],inactive
CN(C)CCCN1c2ccccc2CCc2ccccc21,Potency,[1],inactive
same,Potency,[2],inactive
same,Potency,[3],54.9 µM (active)
same,Potency,[4],inactive
same,Potency,[6],inactive
same,Potency,[7],49 µM (active)
same,Potency,[18],54.9 µM (active)
same,Potency,[9],inactive
same,Potency,[10],inactive
same,Potency,[19],54.9 µM (active)
same,Potency,[12],inactive
same,Potency,[20],inactive
same,Potency,[13],inactive
same,Potency,[14],inactive
same,Potency,[16],inactive
same,Potency,[17],inactive
COc1cccc(O)c1,Potency,[1],inactive
same,Potency,[2],inactive
same,max response,[3],11.4%
same,Potency,[4],inactive
same,Potency,[5],inactive
same,Potency,[7],inactive
same,Potency,[18],inactive
same,Potency,[8],inactive
same,Potency,[9],inactive
same,Potency,[11],inactive
same,Potency,[12],inactive
same,Potency,[20],inactive
same,Potency,[13],inactive
same,Potency,[14],inactive
same,Potency,[15],inactive
same,Potency,[16],inactive
same,Potency,[17],inactive
CCCCCCCCCCCCCC[n+]1ccccc1,Potency,[1],27.5 µM (active)
same,Potency,[2],49 µM (active)
same,Potency,[3],1.74 µM (active)
same,Potency,[4],38.9 µM (active)
same,Potency,[5],19.5 µM (active)
same,Potency,[7],15.5 µM (active)
same,Potency,[18],11 µM (active)
same,Potency,[8],inactive
same,Potency,[10],inactive
same,Potency,[11],54.9 µM (active)
same,Potency,[12],21.9 µM (active)
same,Potency,[20],6.16 µM (active)
same,Potency,[13],54.9 µM (active)
same,Potency,[14],54.9 µM (active)
same,Potency,[15],inactive
same,Potency,[16],49 µM (active)
CC(C)(C)c1n[nH]c(=O)n(N)c1=O,Potency,[1],inactive
same,Potency,[2],inactive
same,max response,[3],-0.732%
same,Potency,[5],inactive
same,Potency,[6],inactive
same,Potency,[7],inactive
same,Potency,[18],inactive
same,Potency,[8],inactive
same,Potency,[9],inactive
same,Potency,[10],inactive
same,Potency,[11],inactive
same,Potency,[12],inactive
same,Potency,[20],inactive
same,Potency,[13],inactive
same,Potency,[14],inactive
same,Potency,[15],inactive
same,Potency,[17],inactive
CCCC(C)CCC(C)=O (configuration not stated),Potency,[1],inactive
same,Potency,[2],inactive
same,max response,[3],12.6%
same,Potency,[5],inactive
same,Potency,[6],inactive
same,Potency,[7],inactive
same,Potency,[18],inactive
same,Potency,[8],inactive
same,Potency,[9],inactive
same,Potency,[10],inactive
same,Potency,[19],inactive
same,Potency,[11],inactive
same,Potency,[12],inactive
same,Potency,[20],inactive
same,Potency,[13],inactive
same,Potency,[14],inactive
same,Potency,[15],inactive
same,Potency,[16],inactive
same,Potency,[17],inactive
NCCCC(O)(P(=O)(O)O)P(=O)(O)O,Potency,[1],inactive
same,Potency,[2],inactive
same,max response,[3],12.2%
same,Potency,[4],inactive
same,Potency,[6],inactive
same,Potency,[7],inactive
same,Potency,[18],inactive
same,Potency,[8],inactive
same,Potency,[9],inactive
same,Potency,[12],inactive
same,Potency,[20],inactive
same,Potency,[13],inactive
same,Potency,[14],inactive
same,Potency,[15],inactive
same,Potency,[17],inactive
C/C=C/C(=O)Oc1c(CCCCCC(C)C)cc([N+](=O)[O-])cc1[N+](=O)[O-],Potency,[1],19.5 µM (active)
same,Potency,[2],21.9 µM (active)
same,Potency,[3],7.76 µM (active)
same,Potency,[4],38.9 µM (active)
same,Potency,[6],38.9 µM (active)
same,Potency,[7],38.9 µM (active)
same,Potency,[18],38.9 µM (active)
same,Potency,[8],inactive
same,Potency,[19],38.9 µM (active)
same,Potency,[12],21.9 µM (active)
same,Potency,[20],19.5 µM (active)
same,Potency,[16],inactive
same,Potency,[17],27.3 µM (active)
CCc1cccc(CC)c1N(COC)C(=O)CS(=O)(=O)O,Potency,[1],inactive
same,Potency,[2],inactive
same,max response,[3],20.8%
same,Potency,[5],inactive
same,Potency,[6],inactive
same,Potency,[7],inactive
same,Potency,[18],inactive
same,Potency,[8],inactive
same,Potency,[9],inactive
same,Potency,[10],inactive
same,Potency,[11],inactive
same,Potency,[12],inactive
same,Potency,[20],inactive
same,Potency,[13],inactive
same,Potency,[14],inactive
same,Potency,[15],inactive
same,Potency,[17],inactive
CCCCCCC(C)OC(=O)COc1nc(F)c(Cl)c(N)c1Cl (configuration not stated),Potency,[1],inactive
same,Potency,[2],inactive
same,max response,[3],-20.4%
same,Potency,[4],inactive
same,Potency,[6],inactive
same,Potency,[8],inactive
same,Potency,[10],inactive
same,Potency,[11],inactive
same,Potency,[12],inactive
same,Potency,[14],inactive
same,Potency,[15],inactive
same,Potency,[17],inactive
C/C=C/C(=O)C1=C(C)CCCC1(C)C,Potency,[1],inactive
same,Potency,[2],inactive
same,max response,[3],16.6%
same,Potency,[4],inactive
same,Potency,[5],inactive
same,Potency,[7],inactive
same,Potency,[8],inactive
same,Potency,[19],inactive
same,Potency,[12],inactive
same,Potency,[13],inactive
same,Potency,[14],inactive
same,Potency,[15],inactive
same,Potency,[16],inactive
same,Potency,[17],inactive
CCc1c(Br)c(Br)c(Br)c(Br)c1Br,Potency,[1],inactive
same,Potency,[2],inactive
same,max response,[3],4.82%
same,Potency,[5],inactive
same,Potency,[6],inactive
same,Potency,[7],inactive
same,Potency,[18],inactive
same,Potency,[8],inactive
same,Potency,[9],inactive
same,Potency,[10],inactive
same,Potency,[19],inactive
same,Potency,[11],inactive
same,Potency,[12],inactive
same,Potency,[20],inactive
same,Potency,[13],inactive
same,Potency,[14],inactive
same,Potency,[15],inactive
same,Potency,[16],inactive
same,Potency,[17],inactive
CCN(CC)c1cccc(C)c1,Potency,[1],inactive
same,Potency,[2],inactive
same,max response,[3],-4.54%
same,Potency,[4],inactive
same,Potency,[5],inactive
same,Potency,[7],inactive
same,Potency,[18],inactive
same,Potency,[8],inactive
same,Potency,[10],inactive
same,Potency,[19],inactive
same,Potency,[11],inactive
same,Potency,[12],inactive
same,Potency,[20],inactive
same,Potency,[13],inactive
same,Potency,[14],inactive
same,Potency,[15],inactive
same,Potency,[17],inactive
C[Si](C)(C)Cl,Potency,[1],inactive
same,Potency,[2],inactive
same,max response,[3],8.44%
same,Potency,[5],inactive
same,Potency,[6],inactive
same,Potency,[7],inactive
same,Potency,[18],inactive
same,Potency,[8],inactive
same,Potency,[9],inactive
same,Potency,[10],inactive
same,Potency,[19],inactive
same,Potency,[12],inactive
same,Potency,[20],inactive
same,Potency,[13],inactive
same,Potency,[14],inactive
same,Potency,[15],inactive
same,Potency,[16],inactive
same,Potency,[17],inactive
